Results: PubChem BioAssay AID1159580 (chemical genetic matrix, 2015)
Values joined by “and” are separate entries in the source; they are usually repeats but may differ in a detail not shown here. Equal values may be shown once. The whole screen tested about 5,500 compounds, of which about 2,000 (36%) were called active. Inconclusive results (about 18%) are left out. No stated cut-off is given here; in the data, active means normalized growth mostly below about 0.91 (no sharp cut-off); inconclusive means no clear call, values can overlap the other calls; inactive means mostly above about 0.92. This is one part of the list.

Experiment: chemical genetic growth profiling, strain panel (AID 1159580);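 further: tested at 20 µM; growth read once vehicle control cultures reached saturation at 30 °C; 1 = growth at the plate median or of vehicle wells; lower values mean less growth of the strain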
Conditions: S. cerevisiae deletion strains, growth OD

Measured: normalized growth

Cc1ccc(S(=O)(=O)NC(=O)NN2CCCCCC2)cc1
inactive: locus YAL013W, strain DEP1, active compounds read low 0.996 | locus YAL021C, strain ccr4, active compounds read low 0.999 | locus YAL026C, strain drs2, active compounds read low 0.974 | locus YAL030W, strain snc1, active compounds read low 0.991 | locus YAL040C, strain CLN3, active compounds read low 1.05 | locus YBL061C, strain skt5, active compounds read low 0.986 | locus YBR009C, strain hhf1, active compounds read low 0.994 | locus YBR021W, strain FUR4, active compounds read low 0.986 | locus YBR023C, strain chs3, active compounds read low 0.981 | locus YBR171W, strain sec66, active compounds read low 0.99 | locus YBR229C, strain ROT2, active compounds read low 0.995 | locus YBR231C, strain swc5, active compounds read low 0.999 | locus YBR279W, strain paf1, active compounds read low 0.994 | locus YCL011C, strain gbp2, active compounds read low 0.987 | locus YCL016C, strain dcc1, active compounds read low 0.953 | locus YCL029C, strain bik1, active compounds read low 0.99 | locus YCL061C, strain MRC1 (second series), active compounds read low 0.998 | locus YCL069W, strain vba3, active compounds read low 0.986 | locus YCR088W, strain abp1, active compounds read low 0.984 | locus YDL005C, strain med2, active compounds read low 0.989 | locus YDL035C, strain GPR1, active compounds read low 0.997 | locus YDL040C, strain nat1, active compounds read low 0.991 | locus YDL074C, strain BRE1, active compounds read low 1.06 | locus YDL101C, strain DUN1, active compounds read low 0.997 | locus YDL134C, strain PPH21, active compounds read low 0.987 | locus YDL185W, strain tfp1, active compounds read low 0.983 | locus YDL192W, strain arf1, active compounds read low 0.988 | locus YDR001C, strain nth1, active compounds read low 0.986 | locus YDR069C, strain doa4, active compounds read low 1 | locus YDR101C, strain arx1, active compounds read low 0.989 | locus YDR137W, strain rgp1, active compounds read low 0.932 | locus YDR150W, strain NUM1, active compounds read low 1 | locus YDR159W, strain sac3, active compounds read low 0.969 | locus YDR162C, strain NBP2, active compounds read low 0.999 | locus YDR195W, strain ref2 0.996 | locus YDR297W, strain sur2, active compounds read low 1 | locus YDR318W, strain mcm21, active compounds read low 0.977 | locus YDR334W, strain swr1, active compounds read low 0.978 | locus YDR335W, strain msn5, active compounds read low 0.973 | locus YDR363W, strain ESC2, active compounds read low 1.01 | locus YDR388W, active compounds read low 0.985 | locus YDR392W, strain spt3, active compounds read low 0.861 | locus YDR502C, strain sam2, active compounds read low 0.991 | locus YEL003W, strain gim4, active compounds read low 1.01 | locus YEL037C, strain rad23, active compounds read low 0.975 | locus YEL061C, strain CIN8 (second series), active compounds read low 1 | locus YEL061C, strain CIN8, active compounds read low 1 | locus YER002W, strain NOP16, active compounds read low 1 | locus YER015W, strain faa2, active compounds read low 1 | locus YER016W, strain bim1, active compounds read low 0.976 | locus YER110C, active compounds read low 0.988 | locus YER111C, strain swi4, active compounds read low 0.987 | locus YER155C, strain BEM2 (second series), active compounds read low 0.972 | locus YER155C, strain BEM2, active compounds read low 0.988 | locus YER167W, strain BCK2, active compounds read low 0.984 | locus YFR010W, strain ubp6, active compounds read low 1.02 | locus YGL078C, strain dbp3, active compounds read low 0.987 | locus YGL086W, strain mad1, active compounds read low 0.999 | locus YGL167C, strain pmr1, active compounds read low 0.992 | locus YGL173C, strain kem1, active compounds read low 0.998 | locus YGL227W, strain vid30, active compounds read low 1.01 | locus YGL240W, strain doc1, active compounds read low 1 | locus YGL248W, strain PDE1, active compounds read low 1 | locus YGL253W, strain hxk2, active compounds read low 1.02 | locus YGR078C, strain PAC10, active compounds read low 1.04 and 0.986 | locus YGR135W, strain pre9, active compounds read low 0.965 | locus YGR229C, strain SMI1, active compounds read low 1.01 and 1.05 | locus YGR252W, strain gcn5, active compounds read low 0.96 | locus YHR013C, strain ard1, active compounds read low 0.966 | locus YHR027C, strain rpn1, active compounds read low 1 | locus YHR030C, strain SLT2, active compounds read low 0.992 and 1.02 | locus YHR079C, strain IRE1 (second series), active compounds read low 0.988 | locus YHR079C, strain IRE1, active compounds read low 1.02 | locus YHR094C, strain hxt1, active compounds read low 0.98 | locus YHR129C, strain ARP1, active compounds read low 0.993 | locus YHR142W, strain chs7, active compounds read low 0.986 | locus YHR200W, strain rpn10, active compounds read low 0.984 | locus YIL066C, strain RNR3, active compounds read low 1 | locus YIL073C, strain SPO22, active compounds read low 0.925 | locus YIL125W, strain kgd1, active compounds read low 0.982 | locus YIR030C, strain dcg1, active compounds read low 0.978 | locus YJL092W, strain hpr5, active compounds read low 0.991 | locus YJL095W, strain BCK1 (second series), active compounds read low 0.982 | locus YJL095W, strain BCK1, active compounds read low 1.03 and 1.02 | locus YJL115W, strain asf1, active compounds read low 0.979 | locus YJL129C, strain trk1, active compounds read low 0.952 | locus YJL134W, strain LCB3, active compounds read low 0.995 | locus YJL154C, strain vps35, active compounds read low 0.989 | locus YJL164C, strain tpk1, active compounds read low 0.991 | locus YJL166W, strain qcr8, active compounds read low 0.997 | locus YJL168C, strain set2, active compounds read low 0.987 | locus YJL187C, strain SWE1 (second series), active compounds read low 1.02 | locus YJL187C, strain SWE1, active compounds read low 0.992 | locus YJR043C, strain POL32, active compounds read low 1.02 | locus YJR066W, strain TOR1, active compounds read low 0.948
